Reference: the supplement of paper PMC6555819

Legend:
Experiment in all cases: PBM binding z-score (relative to random genomic background probes); higher = stronger binding; sequences stand for … in GC…GCGATTGACAGCGTAGAATGAAGG
[1] = test system: FXR:RXRa (NR concentration 270 nM, RXRa partner concentration 90 nM)
Method in brief: (§1)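 Each nuclear receptor dimer, without ligand, was incubated for 1 h on custom Agilent 4×180K protein-binding microarrays. Binding was detected with antibodies against each partner (one per run), and scanned fluorescence was regression-normalized. The binding z-scores are referenced to random human genomic background probes.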

[2] = test system: LXRa:RXRa (NR concentration 270 nM, RXRa partner concentration 90 nM)
Method in brief: as §1

[3] = test system: LXRa homodimer (NR concentration 270 nM)
Method in brief: as §1

[4] = test system: LXRb:RXRa (NR concentration 270 nM, RXRa partner concentration 90 nM)
Method in brief: as §1

[5] = test system: LXRb homodimer (NR concentration 270 nM)
Method in brief: as §1

[6] = test system: PPARa:RXRa (NR concentration 270 nM, RXRa partner concentration 90 nM)
Method in brief: as §1

[7] = test system: PPARg:RXRa (NR concentration 180 nM, RXRa partner concentration 90 nM)
Method in brief: as §1

[8] = test system: PPARg:RXRa 270nM:90nM, anti-RXR (NR concentration 270 nM, RXRa partner concentration 90 nM)
Method in brief: as §1

[9] = test system: PPARg:RXRa 30nM:10nM, anti-RXR (NR concentration 30 nM, RXRa partner concentration 10 nM)
Method in brief: as §1

[10] = test system: PPARg:RXRa 90nM:30nM, anti-RXR (NR concentration 90 nM, RXRa partner concentration 30 nM)
Method in brief: as §1

[11] = test system: PPARg:RXRa DBDmut IVT, anti-RXR (DBD mutation: RXRa K156A/R161A, NR concentration 270 nM, RXRa partner concentration 90 nM)
Method in brief: as §1

[12] = test system: PPARg:RXRa IVT, anti-PPARg (NR concentration 270 nM, RXRa partner concentration 90 nM)
Method in brief: as §1

[13] = test system: PPARg DBDmut:RXRa IVT, anti-PPARg (DBD mutation: PPARg1 K132A/R137A, NR concentration 270 nM, RXRa partner concentration 90 nM)
Method in brief: as §1

[14] = test system: PPARg DBDmut IVT, anti-PPARg (DBD mutation: PPARg1 K132A/R137A, NR concentration 270 nM)
Method in brief: as §1

[15] = test system: PPARg homodimer (NR concentration 180 nM)
Method in brief: as §1

[16] = test system: PXR:RXRa (NR concentration 270 nM, RXRa partner concentration 90 nM)
Method in brief: as §1

[17] = test system: PXR homodimer (NR concentration 270 nM)
Method in brief: as §1

[18] = test system: RARa:RXR (NR concentration 270 nM, RXRa partner concentration 90 nM)
Method in brief: as §1

[19] = test system: RARa homodimer (NR concentration 270 nM)
Method in brief: as §1

[20] = test system: RARb:RXRa (NR concentration 270 nM, RXRa partner concentration 90 nM)
Method in brief: as §1

Sequence	PBM binding z-score [1]	PBM binding z-score [2]	PBM binding z-score [3]	PBM binding z-score [4]	PBM binding z-score [5]	PBM binding z-score [6]	PBM binding z-score [7]	PBM binding z-score [8]	PBM binding z-score [9]	PBM binding z-score [10]	PBM binding z-score [11]	PBM binding z-score [12]	PBM binding z-score [13]	PBM binding z-score [14]	PBM binding z-score [15]	PBM binding z-score [16]	PBM binding z-score [17]	PBM binding z-score [18]	PBM binding z-score [19]	PBM binding z-score [20]
CCAGACAGGTGAAAGGTAAATCAGTCTGGTACGC	0.431	0.642	-0.205	0.749	-0.327	3.27	5.01	5.7	4	6.32	1.86	2.8	0.0874	-1.06	2.52	0.697	-0.183	1.67	0.663	1.04
TGAATGAGGTTCAAGATCAGGGAACGTGGCGTCG	0.995	0.96	-0.757	0.185	-0.0166	1.76	0.831	1.62	0.424	1.14	-0.641	0.696	0.378	0.169	-0.0825	0.583	-0.309	0.775	0.0432	1.17
GCTATTAGTTGAAAGGGCAAGCGAATGATTCTCG	0.532	0.54	-0.0155	0.379	-0.106	2.13	2.5	4.12	2.04	4.08	0.45	0.54	-0.251	0.055	1.28	0.469	0.0641	1.19	0.795	1.94
AGAATTAGGTTATACGTAGATCAGGGAAGAAAGT	0.495	0.704	0.321	0.628	0.596	2.29	2.76	2.95	1.74	2.58	6.81	4.61	1.46	1.36	1.25	0.291	0.914	0.687	0.896	0.776
TCTATTAGTTGACGGGCAACCGACGAGTCCGTTT	0.51	0.776	0.073	0.407	0.493	0.565	0.00282	1.62	3.47	2.48	2.04	0.118	0.163	0.317	0.156	0.38	0.151	0.201	0.109	0.613
GCTATCAGGCCATTTGGGTCACTCAATGACGGGC	0.309	0.382	-0.0509	0.286	0.109	1.73	0.893	0.805	-0.227	0.276	2.06	2.59	-0.109	-0.362	0.448	1.01	0.354	1.2	-0.0153	1.87
AGAATGAGGTTATTAAGATCAGGGACTTGCGGTC	1.59	1.49	0.193	1.13	0.02	2.5	1.59	1.87	0.187	1.08	3.54	2.69	0.364	0.0807	0.911	1.15	0.684	1.36	0.425	1.37
ATCTCTAGGTAAAAGTTCAGAGAATCCCGAGGAT	1.14	1.55	1.43	1.03	0.872	4.35	8.44	7.88	7.79	9.43	2.03	3.83	1.22	1.3	1.38	1.99	1.55	1.76	1.49	2.5
ACAGACAGGTGAGTTAAGGTAACTCAGCTGGACG	0.488	-0.196	-0.499	-0.279	-0.347	0.226	0.637	0.279	0.254	0.0651	0.272	0.601	0.0974	0.513	0.279	0.151	-0.384	1.29	-0.525	0.48
ATATGTAGGTTAGCTGGGGTCAATCAGACTAGGC	4.21	5.44	1.4	4.65	1.47	5.14	5.84	5.34	2.61	4.68	6.88	6.36	2.08	1.26	2.34	6	1.44	5.08	1.21	3.04
CCTTACGGGTTACTGACAGGTTATAGCATTTGGA	0.701	2.51	0.282	1.34	-0.567	1.78	0.373	1.24	0.114	0.535	1.04	0.57	-0.172	-0.367	1.21	0.825	0.22	1.51	0.545	0.924
CGTCCAAGGTCAAGGTCAGTGATAGAGACTCGAA	7.73	5.59	1.52	4.55	0.758	6.02	6.2	6.15	2.73	4.98	3.79	4.5	1.28	0.138	4.99	5.05	1.18	5.44	2.41	5.73
AGAACGTGGGCAATGAGTTGATAGCACGGGTGGC	-0.669	-0.786	-0.475	-1.07	-0.973	-0.601	0.723	-0.543	-0.342	-0.679	-0.374	-0.0857	-0.361	-0.494	-0.516	-0.399	-0.204	-0.5	-0.521	-0.261
CAAACTAGGTAAAAGGTCAAAGTCGAGCCAACCA	6.21	6.09	4.59	5.87	2.23	6.92	12.1	10.2	11	11.4	7.05	7.46	2.77	1.52	3.65	5.33	1.53	6.52	2.55	4.87
CCTTACGGGTCATGAGGTTATAGCACGACGAGCG	7.04	4.93	0.379	3.84	0.286	5.85	5.69	5.69	2.37	4.58	3.29	4.22	1.38	0.99	3.37	4.44	0.345	5.82	1.27	4.11
TATATAGGGTCAAAGGCCAGAGTACGAATGTCGA	7.32	6.1	2.48	5.05	2.01	6.35	8.65	7.34	5.8	7.54	3.56	5.37	1.12	1.69	2	4.21	0.472	5.56	0.52	4.49
ACAGACAGGTGAGTGAAGGTGACTCAGCTGGACG	0.162	-0.00172	-0.654	-0.308	-0.35	0.592	0.8	0.28	-0.492	-0.01	0.718	1.24	0.42	-0.00311	-0.248	-0.0313	-0.405	0.49	0.0445	0.935
CGTCAAAGTGCAAGGTAACGTAACAGAAAGCAGC	0.00612	0.219	-0.312	0.159	-0.589	0.731	0.773	0.593	-0.0711	0.326	0.0283	0.682	-0.0131	-0.0811	0.153	0.149	-0.225	0.344	-0.0833	2.05
ATACCAAGGTGATCGTGAGGTCGTTGAGACTAAC	1.86	1.27	0.536	0.968	0.251	1.55	0.356	0.352	-0.174	-0.0872	0.478	1.15	0.272	-0.217	0.626	2.93	1.28	1.91	0.197	1.39
TGAATGAGGTTAAAGTTCAGGGAACGTGGCGTCG	5.71	4.98	2.46	3.68	0.344	6.3	9.26	8.25	8.5	9.05	2.35	5.08	1.25	1.55	1.98	5.23	0.746	6.19	0.262	3.63
CCTTACGGGTCATTGACAGGTTATAGCATTTGGA	5.92	4.79	1.1	3.85	0.271	5.27	3.6	4.06	1.55	2.75	2.34	2.72	0.642	0.325	2.77	3.94	0.591	4.67	0.122	3.64
CCTTACGGGTCGCTCCAGGTTATAGCATCGGAGT	1.38	2.13	-0.172	0.57	-0.524	1.24	0.136	0.211	-0.551	-0.391	0.145	0.244	-1.18	-0.791	0.495	1.93	-0.171	1.02	-0.313	1.22
TTAGCAAGGTGAAAGGTCGTTGATGCACGCCTTG	3.42	2.78	-0.037	2.47	-0.713	5.24	8.3	7.95	8.33	9.55	2.15	4.63	0.373	-0.113	1.42	3.85	0.158	5.72	-0.524	2.98
ATCGAAAGTTCGAAGGTGAGTATACCCACCCGAA	0.822	1.16	0.11	0.739	-0.0356	1.9	1.07	1.17	0.177	0.844	0.0334	0.537	0.525	0.231	0.595	1.16	-0.00599	1.67	-0.2	2.07
TAGCCTAGGTCAGATCGCGCCAGTATACGCTATA	1.75	0.937	-0.15	1.09	-0.19	1.63	0.856	0.842	0.125	0.595	0.721	1.46	-0.73	0.133	0.207	0.262	-0.578	0.7	-0.794	2.95
AACTCTAGGTAAAAGTTCAGTGAATCCCGAGGAT	1.13	1.42	1.21	0.973	0.00492	4.2	7.44	7.64	6.5	8.32	2.73	3.74	1.15	0.487	1.93	1.83	1.06	1.75	0.344	2.42
TCTAGCAGGCCAGAGAGTCACTCAAGAGGTACGG	-0.122	0.066	-0.75	-0.374	-1.55	0.177	0.656	1.18	1.72	1.4	0.614	-0.685	-1.43	-1.33	-0.979	-0.468	-0.71	-0.29	-0.925	-0.0563
CCTACTGGGCCAAAAAGGTCATTGCTGCCGATAA	3.75	4.36	3.33	4.21	0.236	4.7	3.04	4.09	1.5	3.64	4.17	4.29	0.288	-0.116	3.92	4.87	3.45	5.19	0.902	3.98
AGAACGAGGGCACGCTAAGTTGATAGCAGAGTAG	0.75	0.717	-0.396	0.353	-0.515	2.07	2.2	1.87	0.473	1.22	4.41	3.93	1.79	0.754	0.364	1.11	0.0616	1.3	-0.579	2.51
